PubChem BioAssay (NCI)
About 79,000 compounds went through this panel and 15% of them were active in at least one assay; those are over-represented in the sample as a whole. Values without a mark were called inactive. Active and inactive are the calls of the source. Rule as the data show it: active = growth inhibition above about 70%; inactive = the rest.

Columns and labels:
[1] = NCI Yeast Anticancer Drug Screen. Data for the rad50 strain (AID 155);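 also: 0% = growth of vehicle-only cultures of the same strain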; conditions: S. cerevisiae rad50 strain growth inhibition, stronger effect = higher value
How it was run: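 Vehicle-treated cultures provide the reference for the growth inhibition reported for compound-exposed, repair-deficient yeast.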

[2] = NCI Yeast Anticancer Drug Screen. Data for the mec2-1 strain (AID 157); conditions: S. cerevisiae mec2-1 strain, stronger effect = higher value
How it was run: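 Yeast mec2-1 mutant treated with compound. Readout: growth inhibition vs vehicle controls.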

[3] = NCI Yeast Anticancer Drug Screen. Data for the sgs1 mgt1 strain (AID 161);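 also: 0% = growth of cultures given vehicle only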; conditions: S. cerevisiae sgs1 mgt1 strain, stronger effect = higher value
How it was run: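 Mutant yeast exposed to compound; growth scored against vehicle-only wells.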

[4] = NCI Yeast Anticancer Drug Screen. Data for the cln2 rad14 strain (AID 165);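 also: 0% = growth equal to vehicle treated cultures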; conditions: S. cerevisiae cln2 rad14 strain, stronger effect = higher value
How it was run: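 cln2 rad14 yeast strain; compound exposure; growth inhibition read vs vehicle controls.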

[5] = NCI Yeast Anticancer Drug Screen. Data for the bub3 strain (AID 167); conditions: S. cerevisiae bub3 mutant strain, stronger effect = higher value
How it was run: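 Mutant yeast screening strain plus compound; vehicle-treated cultures serve as the 0% inhibition reference.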

[6] = NCI Yeast Anticancer Drug Screen. Data for the mlh1 rad18 strain (AID 175); conditions: S. cerevisiae mlh1 rad18 strain growth inhibition, stronger effect = higher value
How it was run: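 Yeast w/ defined DNA-repair lesions; compound exposure; growth vs vehicle controls → % inhibition.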

[7] = at 5.0 µM (retest, dose inferred, filed as 0.5)
[8] = at 50.0 µM (retest, dose inferred, filed as 5.0)

| Structure (SMILES) | growth inhibition [1, 7] | growth inhibition [1, 8] | growth inhibition ([1]; at 50.0 µM) | growth inhibition [2, 7] | growth inhibition [2, 8] | growth inhibition ([2]; at 50.0 µM) | growth inhibition [3, 7] | growth inhibition [3, 8] | growth inhibition ([3]; at 50.0 µM) | growth inhibition [4, 7] | growth inhibition [4, 8] | growth inhibition ([4]; at 50.0 µM) | growth inhibition [5, 7] | growth inhibition [5, 8] | growth inhibition ([5]; at 50.0 µM) | growth inhibition [6, 7] | growth inhibition [6, 8] | growth inhibition ([6]; at 50.0 µM) |
| --- | --- | --- | --- | --- | --- | --- | --- | --- | --- | --- | --- | --- | --- | --- | --- | --- | --- | --- |
| O=C(O)/C=C\C(=O)Nc1ccc2c(c1)C(=O)c1cc(F)ccc1-2 | 10% | 20% | 29% | -1% | -7% | -2.7% | -4% | 19% | -5.2% | -6% | 6% | 68.2% | -2% | 2% | -36.6% | 8% | 17% | 4.5% |
| Cc1ccc(S(=O)(=O)NCCCSCCO)cc1 | 6% | 45% | 80.2% (active) | -45% | 91% (active) | 84.4% (active) | -12% | 25% | 70.4% (active) | 9% | 57% | 74% (active) | -11% | 63% | 74.2% (active) | -1% | 90% (active) | 54.6% |
| CC(=O)N/N=C1/CC[C@@]2(C)C(=CC[C@H]3C4CCC(C(C)CCCC(C)C)[C@@]4(C)CCC32)C1(C)C (some centres not stated) | -23% | 79% (active) | 31.6% | -14% | 83% (active) | 6.35% | -7% | 84% (active) | 24.8% | -11% | 74% (active) | 55.1% | -10% | 70% (active) | 29.6% | -12% | 90% (active) | 1.3% |
| OCC1CC[N-]CC1.OCC1CC[N-]CC1.[Cl][Pt+2]([Cl])([Cl])[Cl] | 24% | 99% (active) | 98.4% (active) | 5% | 97% (active) | 92.6% (active) | 33% | 98% (active) | 96.8% (active) | 15% | 98% (active) | 92.3% (active) | 6% | 99% (active) | 96.2% (active) | 40% | 98% (active) | 82.5% (active) |
| c1ccc([P+](c2ccccc2)(c2ccccc2)C2CCCCO2)cc1 (configuration not stated) | 17% | 74% (active) | 67.8% | -4% | 83% (active) | 83.2% (active) | 4% | 69% | 35.1% | -2% | 77% (active) | 49.5% | 5% | 77% (active) | 54% | 1% | 61% | 81.1% (active) |
| Cc1ccc2nc(N/N=C/c3cccc(C)n3)cc(C)c2c1 | 8% | 62% | 89.3% (active) | -2% | 37% | 21.2% | 6% | 80% (active) | 89.8% (active) | -8% | 61% | 74.9% (active) | -11% | 57% | 73.1% (active) | 4% | 64% | 84.3% (active) |
| O=C1CCCC1CN1CCOCC1 (configuration not stated) | 5% | 97% (active) | 75% (active) | -21% | 97% (active) | 75.7% (active) | -32% | 75% (active) | 82% (active) | 6% | 66% | 64.4% | -20% | 96% (active) | 84.5% (active) | -6% | 99% (active) | 83.5% (active) |
| O=P(C(=S)Nc1ccccc1Cl)(c1ccccc1)c1ccccc1 | 15% | 96% (active) | 88.5% (active) | 16% | 98% (active) | 90.5% (active) | -1% | 96% (active) | 92.8% (active) | -6% | 97% (active) | 87.5% (active) | -26% | 97% (active) | 89.2% (active) | -26% | 96% (active) | 89.2% (active) |
| Cc1cccnc1NC(=S)Nc1ccccc1Cl | 2% | 99% (active) | 89.5% (active) | 12% | 99% (active) | 91.3% (active) | 28% | 99% (active) | 93.2% (active) | -12% | 99% (active) | 85.8% (active) | 18% | 95% (active) | 91.8% (active) | 28% | 99% (active) | 89.5% (active) |
